Measured values from article PMC9911399, “Two distinct binding modes provide the RNA-binding protein RbFox with extraordinary sequence specificity”.
Changes are numbered by the printed parent chain; changes in the protein carry UniProt numbers. The full ranking holds about 16,000 sequences; the median of “ka relative to ugcaugu” is about 0.0091, and the highest 2% start at about 0.032. The list comes from a sample in which the highest values are over-represented; it also holds similar and randomly drawn sequences.

T1: RBFOX1 RRM (Homo sapiens, UniProt Q9NWB1 109-208)
T1 sequence: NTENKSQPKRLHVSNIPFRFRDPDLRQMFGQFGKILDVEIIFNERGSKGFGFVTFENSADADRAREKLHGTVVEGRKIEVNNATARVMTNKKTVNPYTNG

B1: UGUCCGA (DNA:RNA)
RNA: GGGAGACCGGAAUUCAGAUUGUCCUGUCCGAUUAAAUCCCGUCGUAGCCACCA
DNA 1: CAATCTGAATTCCGGTCTCCC
DNA 2: TGGTGGCTACGACGGGATT
B2: CCAGGCU (DNA:RNA)
RNA: GGGAGACCGGAAUUCAGAUUGUCCCCAGGCUUUAAAUCCCGUCGUAGCCACCA
DNA 1: CAATCTGAATTCCGGTCTCCC
DNA 2: TGGTGGCTACGACGGGATT
B3: UAGUUGG (DNA:RNA)
RNA: B1 RNA with G26A, U27G, C28U, C29U, A31G
DNA 1: CAATCTGAATTCCGGTCTCCC
DNA 2: TGGTGGCTACGACGGGATT
B4: CCAAUAG (DNA:RNA)
RNA: B2 RNA with G28A, G29U, C30A, U31G
DNA 1: CAATCTGAATTCCGGTCTCCC
DNA 2: TGGTGGCTACGACGGGATT
B5: UCAAGAG (DNA:RNA)
RNA: B2 RNA with C25U, G28A, C30A, U31G
DNA 1: CAATCTGAATTCCGGTCTCCC
DNA 2: TGGTGGCTACGACGGGATT
B6: GUUUUAG (DNA:RNA)
RNA: B1 RNA with U25G, G26U, C28U, C29U, G30A, A31G
DNA 1: CAATCTGAATTCCGGTCTCCC
DNA 2: TGGTGGCTACGACGGGATT
B7: GCGGAGC (DNA:RNA)
RNA: B2 RNA with C25G, A27G, G29A, C30G, U31C
DNA 1: CAATCTGAATTCCGGTCTCCC
DNA 2: TGGTGGCTACGACGGGATT
B8: CCUUACC (DNA:RNA)
RNA: B2 RNA with A27U, G28U, G29A, U31C
DNA 1: CAATCTGAATTCCGGTCTCCC
DNA 2: TGGTGGCTACGACGGGATT
B9: CCGUAGA (DNA:RNA)
RNA: B2 RNA with A27G, G28U, G29A, C30G, U31A
DNA 1: CAATCTGAATTCCGGTCTCCC
DNA 2: TGGTGGCTACGACGGGATT
B10: UGUGCCG (DNA:RNA)
RNA: B1 RNA with C28G, G30C, A31G
DNA 1: CAATCTGAATTCCGGTCTCCC
DNA 2: TGGTGGCTACGACGGGATT
B11: GUGCCUG (DNA:RNA)
RNA: B1 RNA with U25G, G26U, U27G, G30U, A31G
DNA 1: CAATCTGAATTCCGGTCTCCC
DNA 2: TGGTGGCTACGACGGGATT
B12: UGCUGGU (DNA:RNA)
RNA: B1 RNA with U27C, C28U, C29G, A31U
DNA 1: CAATCTGAATTCCGGTCTCCC
DNA 2: TGGTGGCTACGACGGGATT
B13: UGUUGCC (DNA:RNA)
RNA: B1 RNA with C28U, C29G, G30C, A31C
DNA 1: CAATCTGAATTCCGGTCTCCC
DNA 2: TGGTGGCTACGACGGGATT
B14: UGUCCCG (DNA:RNA)
RNA: B1 RNA with G30C, A31G
DNA 1: CAATCTGAATTCCGGTCTCCC
DNA 2: TGGTGGCTACGACGGGATT
B15: UGGUUCC (DNA:RNA)
RNA: B1 RNA with U27G, C28U, C29U, G30C, A31C
DNA 1: CAATCTGAATTCCGGTCTCCC
DNA 2: TGGTGGCTACGACGGGATT
B16: UUGCCUG (DNA:RNA)
RNA: B1 RNA with G26U, U27G, G30U, A31G
DNA 1: CAATCTGAATTCCGGTCTCCC
DNA 2: TGGTGGCTACGACGGGATT
B17: UGGUUCG (DNA:RNA)
RNA: B1 RNA with U27G, C28U, C29U, G30C, A31G
DNA 1: CAATCTGAATTCCGGTCTCCC
DNA 2: TGGTGGCTACGACGGGATT
B18: UGGUGCC (DNA:RNA)
RNA: B2 RNA with C25U, C26G, A27G, G28U, U31C
DNA 1: CAATCTGAATTCCGGTCTCCC
DNA 2: TGGTGGCTACGACGGGATT
B19: GUCCUGG (DNA:RNA)
RNA: B1 RNA with U25G, G26U, U27C, C29U, A31G
DNA 1: CAATCTGAATTCCGGTCTCCC
DNA 2: TGGTGGCTACGACGGGATT
B20: UGCCUGG (DNA:RNA)
RNA: B1 RNA with U27C, C29U, A31G
DNA 1: CAATCTGAATTCCGGTCTCCC
DNA 2: TGGTGGCTACGACGGGATT
B21: UGUAGCC (DNA:RNA)
RNA: B1 RNA with C28A, C29G, G30C, A31C
DNA 1: CAATCTGAATTCCGGTCTCCC
DNA 2: TGGTGGCTACGACGGGATT

biological target: T1, RBFOX1 RRM; assay: EMSA; HiTS-Eq, 1 nM pool, 10 min; buffer printed only for the single-RNA assays: 10 mM Tris pH 7.5, 150 mM NaCl, 3.4 mM EDTA, 0.001% NP-40, 30 C; settings: tags: His6 N-terminal (pET28a); label: 5' 32P
In short: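 Purified wild-type or mutant RbFox RRM at increasing concentrations was equilibrated with 1 nM of 5′-radiolabelled RNA carrying 7 randomized nucleotides for 10 min in 50 µL. Unbound RNA was separated by 8% native PAGE and sequenced. Relative association constants came from read-count changes of each RNA species compared with the control reaction, normalised to the cognate motif.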

Binder	binding signal
B1	0.0182 KA relative to UGCAUGU
B2	0.00926 KA relative to UGCAUGU
B3	0.0164 KA relative to UGCAUGU
B4	0.00034 KA relative to UGCAUGU
B5	0.00877 KA relative to UGCAUGU
B6	0.0145 KA relative to UGCAUGU
B7	0.0117 KA relative to UGCAUGU
B8	0.00281 KA relative to UGCAUGU
B9	0.00944 KA relative to UGCAUGU
B10	0.0199 KA relative to UGCAUGU
B11	0.0397 KA relative to UGCAUGU
B12	0.028 KA relative to UGCAUGU
B13	0.0243 KA relative to UGCAUGU
B14	0.0122 KA relative to UGCAUGU
B15	0.0214 KA relative to UGCAUGU
B16	0.0452 KA relative to UGCAUGU
B17	0.0375 KA relative to UGCAUGU
B18	0.0219 KA relative to UGCAUGU
B19	0.0183 KA relative to UGCAUGU
B20	0.0474 KA relative to UGCAUGU
B21	0.0129 KA relative to UGCAUGU
